# According to article PMC7819943, “Rice protein-binding microarrays: a tool to detect cis-acting elements near promoter regions in rice”:
# The full ranking holds about 68,000 sequences; the median of “fluorescence intensity (a.u.)” is about 9,100, and the highest 2% start at about 16,000. Many of the other results were omitted from the sample, so the highest values are more common in it than they were.
# Molecular target: OsWRKY34 (Oryza sativa, UniProt Q0JBA9 1-250)
# Assay: protein-binding microarray (RPBM); PBS, 2% BSA, 51.3 ng/ul salmon testes DNA, 50 uM zinc acetate, 200 nM TF, 25 C, 1 h; high values mean tight binding
# Conditions: protein: recombinant; tags: N-terminal polyhistidine and DsRed monomer fusion (pET32a); label: CyDye5-dUTP incorporated in the synthesized complementary strand; 3' TTTTT single-stranded linker to array surface; dsDNA, one strand shown
# Summary of the method: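 Ni–NTA purification followed expression in E. coli BL21-CodonPlus of transcription factors fused N-terminally to a polyhistidine tag and DsRed. At 200 nM in PBS with 2% BSA, salmon testes DNA and 50 µM zinc acetate, the protein was incubated for 1 h at 25 °C with a custom Agilent array that had been primer-extended with Cy5-dUTP and blocked with 2% BSA. After washing, the array was read on an Axon 4000B scanner. The binding signal is per-feature fluorescence intensity in arbitrary units.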
# Sequence of OsWRKY34 (Q0JBA9 entry or part of it): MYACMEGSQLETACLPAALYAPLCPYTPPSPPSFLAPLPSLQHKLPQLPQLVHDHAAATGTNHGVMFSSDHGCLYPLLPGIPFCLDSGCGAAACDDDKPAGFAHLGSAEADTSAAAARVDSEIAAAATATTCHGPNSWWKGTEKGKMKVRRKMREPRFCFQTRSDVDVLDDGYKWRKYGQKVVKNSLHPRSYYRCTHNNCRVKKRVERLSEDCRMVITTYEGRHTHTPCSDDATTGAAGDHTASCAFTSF
row,Sequence,binding signal
1,TTGAAACTAAACAAGGCATTTAGCTCAAACCCTCATTGACCGGAGTCACCTAGTGCAG,8470 fluorescence intensity (a.u.)
2,GTCTCGGTCTTTTCGATCTCGGTCTTTTCGGTTCGGTCTTCGGAGTCACCTAGTGCAG,9340 fluorescence intensity (a.u.)
3,TTGCTCACCAGAGCTACTACTACCGGTCTGTCACGCTCACCGGAGTCACCTAGTGCAG,9180 fluorescence intensity (a.u.)
4,GGAGAGGAGTGAGGAGGGATTGTGAGGTGGGGTCGGGGTGCGGAGTCACCTAGTGCAG,9030 fluorescence intensity (a.u.)
5,TAATGTATTCCGGCAAATGAATATGTTGTTTGACTTTTTTCGGAGTCACCTAGTGCAG,10300 fluorescence intensity (a.u.)
6,GTCGTCGCCTGCCTCTTCGTCGCCGCTCTCGTCTCCGCTCCGGAGTCACCTAGTGCAG,9880 fluorescence intensity (a.u.)
7,CGTATTTTAATATATGACGCCGTTGACTTTTTATTAACGACGGAGTCACCTAGTGCAG,23200 fluorescence intensity (a.u.)
8,CCTTACCGTACAAGGGAGGAGGAGGTGGTGGTGGTGGAGGCGGAGTCACCTAGTGCAG,13000 fluorescence intensity (a.u.)
9,AATGTTTGATACCGTTGACTTTTTAGTACGTGTTTGATCACGGAGTCACCTAGTGCAG,32600 fluorescence intensity (a.u.)
10,GTATGGTTGGTTGGTTGGTTTGTTGGGTTTCTCCCCGGCCCGGAGTCACCTAGTGCAG,33300 fluorescence intensity (a.u.)
11,ATCTCGGTCTCTCACAAGACACACAGCTAATTAGCTCTATCGGAGTCACCTAGTGCAG,8470 fluorescence intensity (a.u.)
12,CGGGGAGGAGGGAGGAATAAATACGTCCTAGTCGATCAGCCGGAGTCACCTAGTGCAG,8150 fluorescence intensity (a.u.)
13,GGAAGATTACCCTGTTTACCACTCACTGTACGATGATTATCGGAGTCACCTAGTGCAG,9260 fluorescence intensity (a.u.)
14,CTCGATTGCGTGTTGTAGATTTTGTGTTTTTGTTCTTGCGCGGAGTCACCTAGTGCAG,8030 fluorescence intensity (a.u.)
15,AACATTTATTTCCATATCTTCATATATGGTTCCATATGAACGGAGTCACCTAGTGCAG,8400 fluorescence intensity (a.u.)
16,TCCTCTCCCACCAATCCTTTGATCCATTCATCCCAACTTCCGGAGTCACCTAGTGCAG,9340 fluorescence intensity (a.u.)
17,CGCCTTCGCCTCCGGCCCCTTATATGGCGTGGCGGGGAGGCGGAGTCACCTAGTGCAG,8930 fluorescence intensity (a.u.)
18,TTAAAACTGAAATTATCGTATGTGCCTTGTCGCCGTGATTCGGAGTCACCTAGTGCAG,8090 fluorescence intensity (a.u.)
19,TGCCAATGCCAGGGTTTTCGTCGGTTTTACATAAATTAACCGGAGTCACCTAGTGCAG,8500 fluorescence intensity (a.u.)
20,GCTAGTTGTAATATACACATAATTGTTGCTTCATTTCAACCGGAGTCACCTAGTGCAG,9790 fluorescence intensity (a.u.)
21,TCACATCTCATTTTATGTTGGTTTTTTATGGGACGGGAGGCGGAGTCACCTAGTGCAG,10200 fluorescence intensity (a.u.)

row,Sequence,binding signal
1,CTCTCTTCTTCTTCCTCGCTTTGCTTGGGTTGGGTTGGAGCGGAGTCACCTAGTGCAG,14800 fluorescence intensity (a.u.)
2,ATGGGTTGGGACTGTCCTGGTGCGCGATTACTAACGTGGACGGAGTCACCTAGTGCAG,8790 fluorescence intensity (a.u.)
3,GGAGGGCGGGCTGTTATATTCTTCACACCTTGCATGTAAGCGGAGTCACCTAGTGCAG,18700 fluorescence intensity (a.u.)
4,TCTCTTTTCTCATTTTTTCGCTTGCCACATCATTTTCTATCGGAGTCACCTAGTGCAG,9600 fluorescence intensity (a.u.)
5,AAACCATGCGGCGCACGAGCCACTCGCACTCGCACTCGCACGGAGTCACCTAGTGCAG,9360 fluorescence intensity (a.u.)
6,TGGGTGGGGATGAAGTGTGGAAGTGGCATATCTTTATCCACGGAGTCACCTAGTGCAG,8320 fluorescence intensity (a.u.)
7,GCACAAAACCCTCGAGCACCGCCCGCCGCTATATAACAACCGGAGTCACCTAGTGCAG,9960 fluorescence intensity (a.u.)
8,AGCGAGCGACGGGCGGGGCGGAGCGGGGCGGGGCTGCATTCGGAGTCACCTAGTGCAG,16700 fluorescence intensity (a.u.)
9,GGATTGCCGGTTTTTGGTGTCCTTTTCGCATCAGCTTTAGCGGAGTCACCTAGTGCAG,9120 fluorescence intensity (a.u.)
10,CCGGTATTGATGTGTTCCCCAAGCCAAAAAAAAAAAGAAGCGGAGTCACCTAGTGCAG,64800 fluorescence intensity (a.u.)
11,ATCGACCCTTGCGCGGACTCCGCTCTCTTGTTGACCACCTCGGAGTCACCTAGTGCAG,14600 fluorescence intensity (a.u.)
12,CGTTGATTTGGTTTGGGTTAGTTATGGGTTTGATTTTTTTCGGAGTCACCTAGTGCAG,20600 fluorescence intensity (a.u.)
13,TGACTTTTTATCATATGTTTGACCGTTCGTCTTATTCAAACGGAGTCACCTAGTGCAG,10900 fluorescence intensity (a.u.)
14,TATCGTGCTTCCATGTGCACAGATCGATCAAACTCGCATGCGGAGTCACCTAGTGCAG,9270 fluorescence intensity (a.u.)
15,GGTGGTGGTGGTGGTGCCGGAGCTGGGGAGAAGAGGAGGACGGAGTCACCTAGTGCAG,9350 fluorescence intensity (a.u.)
16,ATAGCACCTCGAAACACCAAACTATTGCTATTAACATTTTCGGAGTCACCTAGTGCAG,9650 fluorescence intensity (a.u.)
17,TTTATTAAACCTAGTTAATCCATTGTTAGCAAATATTTAACGGAGTCACCTAGTGCAG,23300 fluorescence intensity (a.u.)
18,ACTGTTGGAGTGGGAGTGGGGAATTCTAGGGTTTTGCAATCGGAGTCACCTAGTGCAG,12300 fluorescence intensity (a.u.)
19,GACTTTATATGTGACTTTTTTTTTAACTTTTTCATAATTTCGGAGTCACCTAGTGCAG,9730 fluorescence intensity (a.u.)
20,CCTGCCATGTCATGTTTGTACCTAGATACCAGGTATGACGCGGAGTCACCTAGTGCAG,8960 fluorescence intensity (a.u.)
21,TGTTTTGGCTTTGGTCCCTTGCTTTTCTTTGGAGGTTGGACGGAGTCACCTAGTGCAG,10400 fluorescence intensity (a.u.)

row,Sequence,binding signal
1,ACCACCGCCGCGGCGGCGTCGCCCACGCCGTGCCGCCCCGCGGAGTCACCTAGTGCAG,8160 fluorescence intensity (a.u.)
2,CTCTCACACCGTGCCATATCCCGAACATCCCTTGATCGAACGGAGTCACCTAGTGCAG,9530 fluorescence intensity (a.u.)
3,CATGGTGACATGTTGTGGGGCTGTGTCTTGTGGGTACAGTCGGAGTCACCTAGTGCAG,8650 fluorescence intensity (a.u.)
4,GTTTGACACTTTTAGTACGTGTTTGACCATTTGTTTTATTCGGAGTCACCTAGTGCAG,10200 fluorescence intensity (a.u.)
5,GGATCGCGTGGTTTGTGTCGTGTCTTTGCATACGGCGACACGGAGTCACCTAGTGCAG,8300 fluorescence intensity (a.u.)
6,TGAGTCTTCACAATCCCATGTCACATGATCATGTGATCTTCGGAGTCACCTAGTGCAG,9860 fluorescence intensity (a.u.)
7,GGTTTGCCGTCGTCGGCGTCGGCCGCTGCCTCGCGCGCGCCGGAGTCACCTAGTGCAG,9230 fluorescence intensity (a.u.)
8,GGGTTGGTGGGCCTGATGGGCTTGGTTTTAGGGTTTCGTGCGGAGTCACCTAGTGCAG,9510 fluorescence intensity (a.u.)
9,TTCACCCCGCTGCTCCGACGTCCTAGCCATCGCCGCCGCCCGGAGTCACCTAGTGCAG,8600 fluorescence intensity (a.u.)
10,TAGGTAGGGTGGTGGCGGGCGGGCTCCCGCAGCCAGTGGCCGGAGTCACCTAGTGCAG,11100 fluorescence intensity (a.u.)
11,CCATTTAGATTGGTGCCATTTTAAACTATATCTTTTTCTTCGGAGTCACCTAGTGCAG,8220 fluorescence intensity (a.u.)
12,ATGTCACCAAGCGGTATAGGTCTGAATGTATTGATGTGCCCGGAGTCACCTAGTGCAG,9370 fluorescence intensity (a.u.)
13,ATTTAATTTCACCTACTACTACTACTATTCTTCTTATTAACGGAGTCACCTAGTGCAG,9430 fluorescence intensity (a.u.)
14,ACTCCATCAATTTTTCATTATGTCTGTGTTTGTCCTGACTCGGAGTCACCTAGTGCAG,14900 fluorescence intensity (a.u.)
15,TCCGTCTGTCTATAGCTACTATTAAAGGAGGGGAGGCTCTCGGAGTCACCTAGTGCAG,8130 fluorescence intensity (a.u.)
16,AGATATACCGTTGTTGCATTTCACCTTAAAATATTTCCAACGGAGTCACCTAGTGCAG,8550 fluorescence intensity (a.u.)
17,TAGCTGTTTGGTCTTGCTGGTGGTGGTGGGTGAGTGTTGGCGGAGTCACCTAGTGCAG,11200 fluorescence intensity (a.u.)
18,ATCTGTATCTTTGTTTATTTTTTTTATTTTTCTCCCATTTCGGAGTCACCTAGTGCAG,10600 fluorescence intensity (a.u.)
19,TGCAGATTTGGTTTTTCTTTTTTTTCGCACGTTCTCTTTCCGGAGTCACCTAGTGCAG,15700 fluorescence intensity (a.u.)
20,GTCTGTGAATGTTTTATTTGCCTTGTCTGAACTATCTTTACGGAGTCACCTAGTGCAG,11400 fluorescence intensity (a.u.)
21,CGTTGGAAAGCTACTGTTTTGACCCGTTCACACCACTACGCGGAGTCACCTAGTGCAG,9680 fluorescence intensity (a.u.)

row,Sequence,binding signal
1,TTTTTTTCTCTTTCTTTTTTCTTTTCTTCGTTTTCTTTCACGGAGTCACCTAGTGCAG,9230 fluorescence intensity (a.u.)
2,ATTTGGTTTTATATGTTTGTGGAGTGATATATTTCGTATTCGGAGTCACCTAGTGCAG,8350 fluorescence intensity (a.u.)
3,CGTGTGGGTGGGTGGGTGGAGTGGACTGGTTTCTGTGAGCCGGAGTCACCTAGTGCAG,18500 fluorescence intensity (a.u.)
4,GAAGCTTCCTCGTCGTCCTTTGTTGGGTTGGGTTGGGTTGCGGAGTCACCTAGTGCAG,21000 fluorescence intensity (a.u.)
5,AGGAGTGTCTGGTTGGTTTCCGGGGTGTGTTGGGTGACTCCGGAGTCACCTAGTGCAG,29500 fluorescence intensity (a.u.)
6,TCCTGTGGTACCCCTGTCGCCGAATCTACGCATCTGCCAACGGAGTCACCTAGTGCAG,8140 fluorescence intensity (a.u.)
7,GGTGTTTGGTTGGAGGGATTAAAGTGGGGCTAAACTTTAGCGGAGTCACCTAGTGCAG,9950 fluorescence intensity (a.u.)
8,ACCACTCACCTCATGATTTTCGTTGTATTCGTTCCAGTCCCGGAGTCACCTAGTGCAG,20000 fluorescence intensity (a.u.)
9,TAATACTTTATGCGTGACTTATCTTTTTAAATTTTTTTCACGGAGTCACCTAGTGCAG,8970 fluorescence intensity (a.u.)
10,CAGACCTGGAGGTTGTTGCCCTTGATGTGCGCCCAGATGACGGAGTCACCTAGTGCAG,8470 fluorescence intensity (a.u.)
11,TCTATTTTATAATCGGTGTGTTTGACTGGTATTTTTTAGCCGGAGTCACCTAGTGCAG,8930 fluorescence intensity (a.u.)
12,TACTCCCTCTGTTTTTTAATAGATGACGCCGTTGACTTTTCGGAGTCACCTAGTGCAG,17100 fluorescence intensity (a.u.)
13,ATCTTATGGTGTATTTTTTTTTTCTCCGGTGCAGGTTGGTCGGAGTCACCTAGTGCAG,8260 fluorescence intensity (a.u.)
14,TTCGTTTCAAAATATTTGACACCGTTGACTTTTTAGCACACGGAGTCACCTAGTGCAG,25700 fluorescence intensity (a.u.)
15,TTGTTTGACTCTTTTTTAATTAAATTTCTATAAGTTTAATCGGAGTCACCTAGTGCAG,8280 fluorescence intensity (a.u.)
16,GCCTATCCTGCCCTCTCTACTACCACCCTTATCGATCTCTCGGAGTCACCTAGTGCAG,8340 fluorescence intensity (a.u.)
17,CCGCGGTGGGGCATGGTGGTGAGGTGGGAGGGAGGGAGCTCGGAGTCACCTAGTGCAG,17100 fluorescence intensity (a.u.)
18,AATCTATCCCAGCCTAAATCTCACTGTTTCATGCACAACTCGGAGTCACCTAGTGCAG,8350 fluorescence intensity (a.u.)
19,TATTATTATGATGGGTTTGTATATTAAAATTGTCAGTTTGCGGAGTCACCTAGTGCAG,8110 fluorescence intensity (a.u.)
20,ATTTCTTACGTTGTTGCAGCTTTGTTTTTTTTGCTTATTTCGGAGTCACCTAGTGCAG,14900 fluorescence intensity (a.u.)
21,CGCCGCCACCGCGACTCCTCGCATTCGTCCCCACCACATCCGGAGTCACCTAGTGCAG,9990 fluorescence intensity (a.u.)
